# Records with an inconclusive call do not appear. The source made the active and inactive calls. Calls come from the whole dose curve; as a rule, active = well fitted inhibition curve with a large enough effect; inconclusive = small, poorly fitted or top-dose-only effect; inactive = no such curve, though single readings can be large or run the other way.
# Assay: Primary fluorescence-based thiol-reactive (MSTI) qHTS assay for identification of artifact compounds. (AID 1845221); note: nearly all actives have a fitted effect of over 65% in size
# Details: MSTI thiol-reactivity probe, 1 h; series mostly up to 53.8 µM; activity change, negative = thiol reactive: at the top concentration
# Outline: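 Compounds were incubated 1 h at room temperature in the dark with the MSTI probe (4 uM) in PBS pH 7.4, 2% DMSO. Signals were normalized between Acetyl-MSTI and MSTI.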
# Potency is the fitted concentration of half-maximal effect.
SMILES,"activity change, negative = thiol reactive",Potency
CC(C)(O)c1ccc2c(c1)C(O)CC1C(C)(C(=O)O)CCCC21C (centres undefined),14.7% (inactive),–
CCC(=O)N[C@@H]1Cc2ccccc2[C@H](c2ccccc2)C1,93.5% (inactive),–
CC(=O)NCCCCn1c2c(c3ccccc31)C(=O)NCC2,-21.6% (inactive),–
CC(=O)OC[C@@]12[C@H](O)C[C@@H](C)[C@]3(C[C@@H](c4ccoc4)OC3=O)[C@H]1C[C@H](O)C[C@]21CO1,16.3% [at 25.6 µM] (inactive),–
CC(C)C1=CCC(C)(O)C(OC2OC(CO)C(O)C(O)C2O)C1 (centres undefined),–,2.33 µM (active)
CC(C)C(=O)O[C@@H]1[C@@H](O)[C@@H](O[C@H]2O[C@H](CO)[C@@H](O)[C@H](O)[C@H]2O)O[C@H](CO)[C@H]1O,-8.74% [at 25.6 µM] (inactive),–
CC(C)C1(O[C@@H]2O[C@H](CO)[C@@H](O)[C@H](O)[C@H]2O)CC=C(CO)CC1 (some centres undefined),–,11.7 µM (active)
O=C(COc1ccc(Cl)cc1)NC1CCC(NC(=O)COc2ccc(Cl)cc2)CC1 (centres undefined),-1.49% (inactive),–
CC1(C)CC2C(O)C3=C(CC(C)(O)C2C1)C(=O)OC3O (centres undefined),-8.46% (inactive),–
COc1cccc2c1CCC[C@H]2CN(C)CCc1ccc2ccoc2c1,64.2% (inactive),–
C=C(C)[C@H]1C[C@@H](O)C(=C)CC[C@@H](O)C(=C)[C@@H](O)C1,–,11.9 µM (active)
CC1(C)O[C@@]2(C)CC[C@@H]1C[C@@H]2OC1OC(CO)C(O)C(O)C1O (some centres undefined),–,7.36 µM (active)
O=C(/C=C/c1ccc(O)cc1)OC[C@H]1O[C@@H](OC(=O)/C=C/c2ccccc2)[C@H](O)[C@@H](O)[C@@H]1O,–,11.6 µM (active)
Cc1ncc([N+](=O)[O-])n1CC(O)CN1CCOCC1 (centres undefined),-3.72% (inactive),–
CC(CO[C@@H]1O[C@H](COC(=O)/C=C/c2ccc(O)c(O)c2)[C@@H](O)[C@H](O)[C@H]1O)C1(O)COC(=O)C1 (some centres undefined),–,1.84 µM (active)
Cc1cn2c(N)c(Cl)cc(C(=O)NCC3CCN(CC(C)C)CC3)c2n1,-14% (inactive),–
COC(=O)C1=CO[C@@H](O[C@@H]2O[C@H](CO[C@@H]3O[C@H](COC(=O)/C=C/c4ccc(O)cc4)[C@@H](O)[C@H](O)[C@H]3O)[C@@H](O)[C@H](O)[C@H]2O)[C@@H]2C(CO)=CC[C@H]12,-14.8% [at 25.6 µM] (inactive),–
Nc1ncnc2c1ncn2[C@H]1CCCO1,-0.0813% (inactive),–
CCC(C)(O)C(O)C(=O)OCc1ccc(O[C@@H]2O[C@H](CO)[C@@H](O)[C@H](O)[C@H]2O)cc1 (some centres undefined),-0.421% [at 25.6 µM] (inactive),–
CC(=O)N1CCN(NC(=O)c2ccc(F)cc2)CC1,-14% (inactive),–

SMILES,"activity change, negative = thiol reactive",Potency
COC(=O)C1(Cc2ccc(O)cc2)OC(=O)C(OC)=C1c1ccc(O)cc1 (centres undefined),22.9% (inactive),–
C=CC1C(O[C@@H]2O[C@H](CO)[C@@H](O)[C@H](O)[C@H]2O)OC=C(C(=O)OC)C1Cc1nccc2c1[nH]c1ccccc12 (some centres undefined),3.81% [at 25.6 µM] (inactive),–
CC(C)(C)c1cc(CN2CCN(CC(O)c3ccc(Cl)cc3)CC2)cc(C(C)(C)C)c1O (centres undefined),0.959% (inactive),–
CC1(C)C(=O)N2c3ccccc3[C@]3(CC(n4cnc5ccccc5c4=O)C(=O)O3)[C@H]2N1O (some centres undefined),86.7% [at 25.6 µM] (inactive),–
CC[C@H](C)/C=C(C)/C=C/C(=O)Cc1cc(O)c(C)c(O)c1C=O,–,14.7 µM (active)
CC(=O)c1c(O)cc2c(c1C)C(=O)CC(O)C2 (centres undefined),–,10.6 µM (active)
C[C@H](NCc1ccc(OCc2ccccc2F)cc1)C(N)=O,-8.54% (inactive),–
COc1cc(/C=C/c2cc(O)cc(O[C@@H]3O[C@H](CO)[C@@H](O)[C@H](O)[C@H]3O)c2)ccc1O,-6.99% [at 25.6 µM] (inactive),–
CC1(C)CC[C@]2(C(=O)O)CC[C@]3(C)C(=CCC4[C@@]5(C)C[C@H](O)[C@H](O[C@@H]6OC[C@H](O)[C@H](O)[C@H]6O)[C@@](C)(CO)C5CC[C@]43C)[C@@H]2C1 (some centres undefined),1.62% [at 25.6 µM] (inactive),–
COc1cc([C@H]2OC[C@]3(OC(C)=O)[C@@H](c4ccc(O[C@@H]5O[C@H](CO)[C@@H](O)[C@H](O)[C@H]5O)c(OC)c4)OC[C@H]23)ccc1O,22.9% [at 25.6 µM] (inactive),–
CC1(C)CCC(C)(C)c2cc3c(cc21)Sc1ccccc1N=C3c1ccc(C(=O)O)cc1,0.0064% (inactive),–
O=C(O)[C@H]1CCCC[C@H]1C(=O)N1CCc2ccccc2[C@H]1CN1C(=O)c2ccccc2C1=O,121% (inactive),–
C=C1[C@H]2CC[C@]3(O)[C@@](CC[C@@H]4[C@](C)(C(=O)O)CCC[C@]43C)(C2)[C@H]1OC(=O)/C(C)=C\C,48.8% [at 25.6 µM] (inactive),–
C[C@H]1[C@H](C)CC[C@]2(C(=O)O)CC[C@]3(C(=O)O)C(=CCC4[C@@]5(C)CC[C@H](O[C@@H]6O[C@H](C)[C@@H](O)[C@H](O)[C@H]6O)C(C)(C)C5CC[C@]43C)[C@H]12 (some centres undefined),46.7% [at 25.6 µM] (inactive),–
O=C(c1ccccn1)c1cnn2c(-c3ccncc3)ccnc12,-1.78% (inactive),–
COc1c(C)c2c(c(O)c1C/C=C(\C)CC/C=C(\C)CCC(=O)O)C(=O)OC2,53.7% (inactive),–
C=C1CC2(C(=O)O)CC1CCC2C1(C)CCCC2(C)C(=O)OC(O)C21 (centres undefined),14.7% (inactive),–
CC(C)=CC/C=C(/C)[C@H]1CC[C@]2(C)[C@@H]1[C@H](O)CC1[C@@]3(C)CC[C@H](O)C(C)(C)[C@@H]3[C@@H](O[C@@H]3O[C@H](CO)[C@@H](O)[C@H](O)[C@H]3O[C@@H]3O[C@@H](C)[C@H](O)[C@@H](O)[C@H]3O)C[C@]12C (some centres undefined),46.8% [at 25.6 µM] (inactive),–
O=C1NC(Cc2ccc(O)cc2)C(=O)N2CCCC12 (centres undefined),0.739% (inactive),–
